# Assay results as given in PubChem BioAssay (NCATS).
# Values without a mark were called inactive. Inconclusive results are not listed. Some of the results follow. A call without a number means that no potency is given here. The source made the active and inactive calls. Unless noted, calls come from the whole dose curve; as a rule, active = well fitted curve in the direction sought with a large enough effect; inconclusive = small, poorly fitted or top-dose-only effect, or another doubt; inactive = no such curve, though single readings can be large; an effect the other way counts as inactive or inconclusive.
# How the values were obtained:
# [1] = target: Tumor susceptibility gene 101 protein (Homo sapiens) (UniProt Q99816); experiment: qHTS Assay for Iinhibitors of HIV-1 Budding by Blocking the Interaction of PTAP/TSG101: Hit Validation (AID 651600); note: nearly all actives have a fitted effect of over 70% in size; note: potency is the fitted concentration of half-maximal effect
# Sequence of Tumor susceptibility gene 101 protein (Homo sapiens) (Q99816 whole entry, looked up, the tested form may be a part): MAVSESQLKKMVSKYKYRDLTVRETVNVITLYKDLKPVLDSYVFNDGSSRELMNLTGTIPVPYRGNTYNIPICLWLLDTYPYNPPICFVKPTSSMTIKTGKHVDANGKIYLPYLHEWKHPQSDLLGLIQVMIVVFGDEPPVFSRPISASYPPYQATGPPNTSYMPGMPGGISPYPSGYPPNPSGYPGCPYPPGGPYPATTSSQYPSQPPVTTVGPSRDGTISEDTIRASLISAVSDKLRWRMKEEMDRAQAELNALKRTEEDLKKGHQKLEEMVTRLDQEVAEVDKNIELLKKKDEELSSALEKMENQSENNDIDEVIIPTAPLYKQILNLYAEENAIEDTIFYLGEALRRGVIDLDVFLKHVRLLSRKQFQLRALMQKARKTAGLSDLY
# Procedure, shortened: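 FITC-PTAP peptide (50 nM final) binding to Tsg101 binding domain (10 uM final) was measured by polarization after 20 min at r.t. with compounds, in 10 mM HEPES pH 7.5 buffer with 0.15 M NaCl and 0.01% Tween 20.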
# [2] = target: Rap guanine nucleotide exchange factor 3 (Homo sapiens) (UniProt O95398); experiment: Confirmatory qHTS for agonist of cAMP-regulated guanine nucleotide exchange factor 3 (EPAC1) (AID 1645881);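 note: EPAC1 catalysed release of BODIPY-GDP from Rap1B seen as fluorescence loss; nearly all actives have a fitted effect of over 75% in size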
# Sequence of Rap guanine nucleotide exchange factor 3 (Homo sapiens) (O95398 whole entry, looked up): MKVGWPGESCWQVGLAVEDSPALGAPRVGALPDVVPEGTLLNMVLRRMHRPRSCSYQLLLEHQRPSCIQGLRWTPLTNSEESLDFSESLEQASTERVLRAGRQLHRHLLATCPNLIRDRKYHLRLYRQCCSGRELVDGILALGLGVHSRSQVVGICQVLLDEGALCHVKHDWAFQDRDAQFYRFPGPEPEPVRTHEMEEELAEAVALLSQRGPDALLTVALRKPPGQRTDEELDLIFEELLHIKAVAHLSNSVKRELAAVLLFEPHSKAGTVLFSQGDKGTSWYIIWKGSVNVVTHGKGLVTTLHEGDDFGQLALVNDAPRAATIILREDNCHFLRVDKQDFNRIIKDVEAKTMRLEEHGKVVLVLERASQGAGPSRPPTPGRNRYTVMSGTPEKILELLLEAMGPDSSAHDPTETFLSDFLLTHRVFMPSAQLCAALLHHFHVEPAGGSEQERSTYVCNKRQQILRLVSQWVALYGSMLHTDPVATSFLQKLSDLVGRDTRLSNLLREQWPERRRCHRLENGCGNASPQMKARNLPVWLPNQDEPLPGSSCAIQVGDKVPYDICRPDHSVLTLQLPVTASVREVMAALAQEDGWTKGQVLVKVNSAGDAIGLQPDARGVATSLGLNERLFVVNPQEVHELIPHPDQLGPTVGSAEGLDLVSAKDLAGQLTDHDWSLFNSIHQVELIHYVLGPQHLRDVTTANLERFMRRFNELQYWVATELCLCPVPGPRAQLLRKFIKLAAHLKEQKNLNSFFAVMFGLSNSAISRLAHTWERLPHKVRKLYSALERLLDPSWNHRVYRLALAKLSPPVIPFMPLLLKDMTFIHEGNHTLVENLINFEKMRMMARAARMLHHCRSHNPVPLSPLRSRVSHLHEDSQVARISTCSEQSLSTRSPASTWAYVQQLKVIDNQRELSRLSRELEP
# [3] = target: Rap guanine nucleotide exchange factor 4 (Homo sapiens) (UniProt Q8WZA2); experiment: Confirmatory qHTS for agonist of cAMP-regulated guanine nucleotide exchange factor 4 (EPAC2) (AID 1645884);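 note: nucleotide exchange releases bodipy-GDP from Rap1 and this lowers its fluorescence; nearly all actives have a fitted effect of over 65% in size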
# Sequence of Rap guanine nucleotide exchange factor 4 (Homo sapiens) (Q8WZA2 whole entry, looked up): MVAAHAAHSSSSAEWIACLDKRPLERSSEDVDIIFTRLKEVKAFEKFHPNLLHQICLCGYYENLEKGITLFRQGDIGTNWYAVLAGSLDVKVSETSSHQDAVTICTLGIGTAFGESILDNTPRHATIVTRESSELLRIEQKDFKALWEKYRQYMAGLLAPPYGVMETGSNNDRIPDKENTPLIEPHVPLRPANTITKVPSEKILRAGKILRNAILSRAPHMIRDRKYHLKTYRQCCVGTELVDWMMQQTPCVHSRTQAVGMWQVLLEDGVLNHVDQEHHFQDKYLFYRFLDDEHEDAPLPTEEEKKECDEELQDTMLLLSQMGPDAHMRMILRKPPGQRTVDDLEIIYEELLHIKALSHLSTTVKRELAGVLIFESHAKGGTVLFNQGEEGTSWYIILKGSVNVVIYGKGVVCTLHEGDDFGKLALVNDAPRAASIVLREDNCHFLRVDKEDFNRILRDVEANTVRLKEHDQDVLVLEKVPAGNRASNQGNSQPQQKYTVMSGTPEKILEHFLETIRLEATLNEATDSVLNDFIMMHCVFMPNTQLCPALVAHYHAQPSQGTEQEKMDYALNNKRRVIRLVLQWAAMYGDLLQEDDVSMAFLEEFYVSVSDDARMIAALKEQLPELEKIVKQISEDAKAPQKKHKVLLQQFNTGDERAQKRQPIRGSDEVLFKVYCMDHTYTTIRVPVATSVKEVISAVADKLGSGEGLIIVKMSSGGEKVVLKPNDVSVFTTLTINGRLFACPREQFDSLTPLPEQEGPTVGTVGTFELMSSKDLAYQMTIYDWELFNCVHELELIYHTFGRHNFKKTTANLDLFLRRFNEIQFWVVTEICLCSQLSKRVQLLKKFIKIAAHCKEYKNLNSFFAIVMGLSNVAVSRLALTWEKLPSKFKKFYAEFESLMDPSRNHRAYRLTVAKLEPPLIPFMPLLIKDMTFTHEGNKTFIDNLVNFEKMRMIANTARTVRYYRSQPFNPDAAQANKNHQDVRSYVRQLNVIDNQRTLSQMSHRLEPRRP
# [4] = target: Rap guanine nucleotide exchange factor 4 (Homo sapiens) (UniProt Q8WZA2); experiment: Confirmatory qHTS for antagonist of cAMP-regulated guanine nucleotide exchange factor 4 (EPAC2) (AID 1645885); note: nearly all actives have a fitted effect of over 25% in size
# [5] = target: Rap guanine nucleotide exchange factor 3 (Homo sapiens) (UniProt O95398); experiment: Counterscreen qHTS for antagonist of cAMP-regulated guanine nucleotide exchange factor 3 (EPAC1) (AID 1645888);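 note: fluorescence loss as bound BODIPY-GDP is released from Rap1B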
# Procedure, shortened: (§1)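 Rap1B–BODIPY-GDP (250 nM) with 50 uM GDP; compounds pin-transferred to 9.74 nM–152 uM final (activator) or from 7.32 nM upwards (inhibitor). Fluorescence Ex/Em 480/540 nm read at 5 and 30 min, then after adding cAMP or buffer, at room temperature.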
# [6] = target: Rap guanine nucleotide exchange factor 3 (Homo sapiens) (UniProt O95398); experiment: Counterscreen qHTS for agonist of cAMP-regulated guanine nucleotide exchange factor 3 (EPAC1) (AID 1645889); note: nearly all actives have a fitted effect of over 40% in size
# Procedure, shortened: as §1
# [7] = target: Tyrosyl-DNA phosphodiesterase 1 (Homo sapiens) (UniProt Q9NUW8); experiment: Confirmation Assay for Inhibitors of Tyrosyl-DNA Phosphodiesterase (TDP1) (AID 489007); details: recombinant human TDP1 enzymatic activity, dose-response; note: potency is the fitted concentration of half-maximal effect; nearly all actives have a fitted effect of over 40% in size
# Sequence of Tyrosyl-DNA phosphodiesterase 1 (Homo sapiens) (Q9NUW8 whole entry, looked up): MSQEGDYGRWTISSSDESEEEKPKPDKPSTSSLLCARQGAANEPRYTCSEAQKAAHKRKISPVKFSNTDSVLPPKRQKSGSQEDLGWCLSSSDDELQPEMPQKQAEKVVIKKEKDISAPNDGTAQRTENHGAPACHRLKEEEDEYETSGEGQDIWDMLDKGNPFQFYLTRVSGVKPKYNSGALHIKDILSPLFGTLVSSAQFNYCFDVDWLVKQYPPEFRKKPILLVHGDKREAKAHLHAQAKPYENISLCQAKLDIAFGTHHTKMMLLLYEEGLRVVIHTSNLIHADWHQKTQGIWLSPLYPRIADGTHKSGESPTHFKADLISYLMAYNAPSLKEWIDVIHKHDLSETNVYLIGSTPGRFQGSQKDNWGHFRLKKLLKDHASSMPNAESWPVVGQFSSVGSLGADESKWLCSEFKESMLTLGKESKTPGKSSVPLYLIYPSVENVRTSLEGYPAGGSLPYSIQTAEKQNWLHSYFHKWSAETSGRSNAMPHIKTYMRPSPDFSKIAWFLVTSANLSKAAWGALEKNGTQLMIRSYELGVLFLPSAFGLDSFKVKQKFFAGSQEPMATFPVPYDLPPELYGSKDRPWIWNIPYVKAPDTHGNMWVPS
# Procedure, shortened: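 Loss of AlphaScreen signal reports Tdp1 cleavage of a dual-labelled DNA substrate. Conditions: 1 nM E. coli-derived enzyme, 15 nM substrate, 15 min compound preincubation, 5 min reaction, 10 min bead incubation, all at room temperature.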
# [8] = AP1 Signaling Pathway (AID 357; active = well fitted curve in either direction with a large enough effect, not every such curve was filed as active); details: ME-180 (cervical carcinoma) AP-1-bla reporter, EGF-induced, beta-lactamase ratio, 5 h; at 7.69 µM (top of the series) unless noted
# Procedure, shortened: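 AP-1-bla ME-180 cells with beta-lactamase reporter under AP-1 response element, stimulated with EC50 EGF; compounds titrated, 5 hours at 37 degrees Celsius. CCF4 read at 460/530 nm ratio; positive and negative modulators judged by AC50.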
# [9] = NFAT Signaling Pathway (AID 444; active = well fitted curve in either direction with a large enough effect, not every such curve was filed as active;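 note: carbachol stimulus at about its EC50 of 1 µM final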); details: Jurkat NFAT-bla M1, carbachol, beta-lactamase ratio, 5 h; at 7.69 µM (top of the series) unless noted
# Procedure, shortened: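 Jurkat cells with NFAT-driven β-lactamase reporter and co-expressed M1 receptor, stimulated with carbachol (final 1 uM, ~EC50), compound titration, 5 h at 37 °C. CCF4 loaded 1 h at RT; 460/530 nm ratio gave %activity and AC50.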
# [10] = Stat Signaling Pathway (AID 446; active = well fitted curve in either direction with a large enough effect, not every such curve was filed as active;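 note: ME-180 cervical cancer cells given 40 pM IL-6 alongside compound; SIE-controlled beta-lactamase reporter measured as 460/530 nm FRET emission ratio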)
# Procedure, shortened: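 Compound effects on IL-6-induced STAT reporter activity were measured in ME-180 cells. After overnight culture, cells were co-treated with 40 pM IL-6 for 5 hrs before beta-lactamase substrate loading at room temperature.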
# [11] = target: Glucocorticoid receptor (Homo sapiens) (UniProt P04150); experiment: GR-GFP Redistribution (AID 450;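 active = compounds whose dose series gives a full or clear partial fitted curve of increased nuclear translocation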; note: potency is the fitted concentration of half-maximal effect); details: U2OS GR-GFP nuclear translocation, laser cytometry, 2 h
# Sequence of Glucocorticoid receptor (Homo sapiens) (P04150 whole entry, looked up, the tested form may be a part): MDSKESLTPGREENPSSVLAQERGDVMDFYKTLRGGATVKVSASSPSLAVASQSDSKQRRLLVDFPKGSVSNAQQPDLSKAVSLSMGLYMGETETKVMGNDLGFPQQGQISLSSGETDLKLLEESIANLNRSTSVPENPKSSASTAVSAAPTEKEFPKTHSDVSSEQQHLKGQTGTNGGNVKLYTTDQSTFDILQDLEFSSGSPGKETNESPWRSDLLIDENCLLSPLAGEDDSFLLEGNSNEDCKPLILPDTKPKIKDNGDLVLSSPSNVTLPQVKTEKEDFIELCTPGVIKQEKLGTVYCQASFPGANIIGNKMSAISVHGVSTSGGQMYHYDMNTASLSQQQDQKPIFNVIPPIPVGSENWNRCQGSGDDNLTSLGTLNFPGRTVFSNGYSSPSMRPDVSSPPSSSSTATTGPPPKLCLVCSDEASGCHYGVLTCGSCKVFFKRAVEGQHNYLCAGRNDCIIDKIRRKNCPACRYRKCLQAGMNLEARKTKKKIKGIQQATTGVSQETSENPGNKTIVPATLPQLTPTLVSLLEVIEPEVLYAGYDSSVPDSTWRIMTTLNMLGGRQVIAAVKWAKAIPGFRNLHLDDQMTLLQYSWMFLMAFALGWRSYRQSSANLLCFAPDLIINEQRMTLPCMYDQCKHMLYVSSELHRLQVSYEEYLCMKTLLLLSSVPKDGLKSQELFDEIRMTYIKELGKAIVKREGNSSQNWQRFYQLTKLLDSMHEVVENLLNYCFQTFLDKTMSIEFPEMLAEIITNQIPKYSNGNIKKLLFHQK
# [12] = target: Vitamin D3 receptor (Homo sapiens) (UniProt P11473); experiment: qHTS for Inhibitors of the vitamin D receptor (VDR): Hit Validation in Primary Screen (AID 602199); details: VDR-coactivator inhibition assay, qHTS confirmation; note: potency is the fitted concentration of half-maximal effect
# Sequence of Vitamin D3 receptor (Homo sapiens) (P11473 whole entry, looked up, the tested form may be a part): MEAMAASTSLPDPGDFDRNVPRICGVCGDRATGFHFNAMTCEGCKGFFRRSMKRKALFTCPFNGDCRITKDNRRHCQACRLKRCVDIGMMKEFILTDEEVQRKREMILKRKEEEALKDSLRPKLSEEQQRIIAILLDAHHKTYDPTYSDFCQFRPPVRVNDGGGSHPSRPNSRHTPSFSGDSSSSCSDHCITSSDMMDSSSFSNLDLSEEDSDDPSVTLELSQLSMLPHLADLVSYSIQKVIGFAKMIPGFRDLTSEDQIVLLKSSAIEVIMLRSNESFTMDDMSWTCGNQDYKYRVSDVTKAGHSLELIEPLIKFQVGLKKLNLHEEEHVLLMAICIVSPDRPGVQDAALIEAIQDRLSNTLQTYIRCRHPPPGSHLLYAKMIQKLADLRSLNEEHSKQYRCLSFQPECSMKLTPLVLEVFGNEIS
# Procedure, shortened: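 Fluorescence polarization (Ex 620/Em 688 nm) of Alexa 647-SRC2-3 peptide with 800 nM VDR and 5 uM LG19078. Compounds at several concentrations, 2 h at room temperature.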
# [13] = target: Vitamin D3 receptor (Homo sapiens) (UniProt P11473); experiment: qHTS for Inhibitors of the vitamin D receptor (VDR): Hit Validation using a Fluorescein Assay (AID 602200); details: VDR-coactivator binding, fluorescein fluorescence polarization; note: potency is the fitted concentration of half-maximal effect
# Procedure, shortened: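 Fluorescence polarization: 1.5 uM VDR-LBD, 5 uM LG19078 and 5 nM fluorescein-labeled SRC2-3 peptide (final) with compounds, 2 h at room temperature. Read at Ex 495/Em 520 nm; peptide-only wells served as control.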
# [14] = target: Vitamin D3 receptor (Homo sapiens) (UniProt P11473); experiment: qHTS for Inhibitors of the vitamin D receptor (VDR): Hit Validation using a Beta-Lactamase Assay (AID 602202); note: potency is the fitted concentration of half-maximal effect
# Procedure, shortened: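 Stably transfected HEK293 cells expressing VDR-GAL4 DNA-binding domain fusion with UAS-driven beta-lactamase reporter, activated by agonist LG190178; compounds incubated 18 h, then FRET beta-lactam substrate 2 h; cleaved substrate read at 447 nm emission.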
# [15] = qHTS for Inhibitors of the vitamin D receptor (VDR): Hit Validation using a Cytotoxicity Assay (AID 602204);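 note: cells co-treated with VDR agonist LG190178 at 300 nM; potency is the fitted concentration of half-maximal effect; nearly all actives have a fitted effect of over 75% in size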
# Procedure, shortened: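 Luminescence proportional to cellular ATP reports viability. Cells (20,000 per well) rested 4 h, were treated with compounds for 18 h, then incubated 30 min with detection reagent. Controls: cycloheximide (high) and DMSO.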
# [16] = target: Lysosomal acid glucosylceramidase (Homo sapiens) (UniProt P04062); experiment: Glucocerebrosidase-p2 (AID 348; in the data active = potency below about 10 µM; note: potency is the fitted concentration of half-maximal effect); details: purified GBA, blue fluorogenic substrate, 40 min
# Procedure, shortened: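 Normal human glucocerebrosidase (0.2 nM) with blue fluorogenic substrate (80 uM final) in citrate/phosphate pH 5.9 with 10mM sodium taurocholate, 0.01% tween-20; 40 min RT, NaOH/glycine stop; fluorescence Ex 365/Em 440; AC50 from a titration from 0.6 nM upwards.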
# [17] = target: Cytochrome P450 1A2 (Homo sapiens) (UniProt P05177); experiment: p450-cyp1a2 (AID 410; calls by dose curve; note: potency is the fitted concentration of half-maximal effect)
# Procedure, shortened: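 Read-out is luminescence from luciferin produced by CYP1A2 demethylation of Luciferin-ME (100uM, at Km). Detection reagent stopped the 60 min NADPH-dependent reaction; signals were normalized to 57 uM furafylline.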
# [18] = target: Glucocorticoid receptor (Homo sapiens) (UniProt P04150); experiment: GR-EFC Redistribution (AID 451; calls by dose curve; note: potency is the fitted concentration of half-maximal effect); details: CHO-K1 GR-EFC translocation, beta-gal luminescence, 2 h
# Procedure, shortened: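 CHO-K1 cells expressing nuclear EA and GR-ED fragments of b-gal; compounds titrated up to 46 uM final, 2 h at 37 C. GR nuclear translocation read as complemented b-gal luminescence after 1 h RT detection.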
# [19] = target: Mitogen-activated protein kinase 10 (Mus musculus) (UniProt Q61831); experiment: JNK3 AlphaScreen Assay (AID 530; active = well fitted curve in either direction with a large enough effect, not every such curve was filed as active;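 note: kinase came from lysate of stimulated human HepG2 cells; signal reports phosphorylation of biotinylated GST-cJun 1-79 at Ser73 with 10 µM ATP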)
# Procedure, shortened: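 HepG2 lysate (IL-1b/TNFa pre-activated) + biotin-GST-cJun 1-79 + anti-pSer73 cJun; cpd titration, 15 min RT; ATP 10 uM start; Tris pH 7.6, MgCl2, DTT, vanadate; beads in EDTA buffer; AlphaScreen.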
# [20] = target: 3',5'-cyclic-AMP phosphodiesterase 4B (Homo sapiens) (UniProt Q07343); experiment: qHTS Assay for Inhibitors of PDE-IV (AID 607; active = well fitted activation curve with a large enough effect in the main read-out, with a control signal flat, not every such curve was filed as active)
# Procedure, shortened: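 ACTOne HEK293 cells carry a modified cAMP-gated CNG channel and express endogenous PDE4; plated 1000 cells/well, compounds up to 22.9 uM final. Membrane-potential dye fluorescence (ex 535/em 590) was read; parental cells received 10 uM forskolin + 100 uM RO 20-1724.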
# [21] = target: Cytochrome P450 2C9 (Homo sapiens) (UniProt P11712); experiment: qHTS Assay for Inhibitors and Substrates of Cytochrome P450 2C9 (AID 883); note: potency is the fitted concentration of half-maximal effect; nearly all actives have a fitted effect of over 60% in size
# Procedure, shortened: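 10nM CYP2C9 + 100uM Luciferin-H (=KM), 25mM KPO4; cpd 10 min 37C; NADPH regen, 60 min 37C; stop/detect with P450 Glo-Buffer 20 min; luminescence. Norm. to 57uM sulphaphenazole as full inhibition.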
# [22] = target: Cytochrome P450 3A4 (Homo sapiens) (UniProt P08684); experiment: qHTS Assay for Inhibitors and Substrates of Cytochrome P450 3A4 (AID 884); note: potency is the fitted concentration of half-maximal effect; nearly all actives have a fitted effect of over 50% in size
# Sequence of Cytochrome P450 3A4 (Homo sapiens) (P08684 whole entry, looked up): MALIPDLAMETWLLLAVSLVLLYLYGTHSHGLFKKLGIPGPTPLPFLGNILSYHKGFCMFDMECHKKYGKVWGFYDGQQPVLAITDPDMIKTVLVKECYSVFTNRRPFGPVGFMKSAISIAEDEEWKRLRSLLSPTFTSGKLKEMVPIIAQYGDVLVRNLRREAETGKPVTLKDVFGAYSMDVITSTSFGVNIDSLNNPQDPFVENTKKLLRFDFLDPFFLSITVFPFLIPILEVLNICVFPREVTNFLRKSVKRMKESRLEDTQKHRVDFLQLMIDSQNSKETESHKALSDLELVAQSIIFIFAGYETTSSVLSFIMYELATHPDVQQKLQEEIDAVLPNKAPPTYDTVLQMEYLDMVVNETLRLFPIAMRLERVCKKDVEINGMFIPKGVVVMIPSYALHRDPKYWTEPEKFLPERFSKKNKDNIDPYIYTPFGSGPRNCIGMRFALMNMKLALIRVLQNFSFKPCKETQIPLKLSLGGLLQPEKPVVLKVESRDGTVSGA
# Procedure, shortened: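 Luminescent readout of luciferin produced by CYP3A4 (20 nM) dealkylation of Luciferin-PPXE, 25 uM (its KM). NADPH-driven reaction ran 60 min at RT after 10 min compound preincubation; data scaled to 57 uM ketoconazole as 100% inhibition.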
# [23] = target: Cytochrome P450 3A4 (Homo sapiens) (UniProt P08684); experiment: qHTS Assay for Activators of Cytochrome P450 3A4 (AID 885); note: nearly all actives have a fitted effect of over 65% in size
# Procedure, shortened: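 CYP3A4 activity: Luciferin-PPXE O-dealkylation, 25uM substrate, 200mM KPO4, RT throughout. Read-out is luciferase luminescence; higher values reflect activation.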
# [24] = target: Cytochrome P450 2D6 (Homo sapiens) (UniProt P10635); experiment: qHTS Assay for Inhibitors and Substrates of Cytochrome P450 2D6 (AID 891); note: potency is the fitted concentration of half-maximal effect; nearly all actives have a fitted effect of over 60% in size
# Procedure, shortened: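 Luminescent read-out of luciferin formed by 5 nM human CYP2D6 demethylating 30 uM Luciferin-ME EGE (Km level) over 60 min at room temperature after NADPH regeneration addition. Data normalized to full inhibition by 1.43 uM quinidine.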
# [25] = target: Cytochrome P450 2C19 (Homo sapiens) (UniProt P33261); experiment: qHTS Assay for Inhibitors and Substrates of Cytochrome P450 2C19 (AID 899); note: potency is the fitted concentration of half-maximal effect; nearly all actives have a fitted effect of over 60% in size
# Procedure, shortened: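 Luminescent read-out of luciferin formed from Luciferin-H EGE (10uM, equal to KM). Enzyme 5nM in 50mM KPO4; compound added, 10 min at 37C, then NADPH regenerating system for 60 min at 37C. Full inhibition defined by 57uM ketoconazole.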
compound,measurement,setting,value
C=CCn1c(=O)/c(=C/c2ccc(C)o2)s/c1=C(/C#N)C(=O)c1ccccc1,Potency,[1],18.3 µM (active)
same,Potency,[2],inactive
same,activation,[3],"3.1% [at 17.1 µM, percent relative to cAMP agonist control]"
same,Potency,[4],inactive
same,"activity change, negative = inhibition",[5],-7.69% [at 30.8 µM]
same,activation,[6],34.7% [at 30.8 µM]
COc1ccc(C(CC(=O)N2CCCC2)c2c(OC)cc(OC)c3c(-c4ccccc4)cc(=O)oc23)cc1 (stereo not given),Potency,[7],2.24 µM (active)
same,Potency,[2],inactive
same,Potency,[3],inactive
same,Potency,[4],inactive
same,Potency,[5],inactive
COCCn1c(N)c(C(=O)NCC2CCCO2)c2nc3ccccc3nc21 (stereo not given),"activity change, negative = inhibition",[8],-8.13% [at 17.2 µM]
same,"activity change, negative = inhibition",[9],8.7% [at 17.2 µM]
same,outcome,[10],inactive
same,Potency,[11],> 20.6 µM
same,Potency,[2],inactive
same,Potency,[3],inactive
same,Potency,[4],inactive
same,Potency,[5],inactive
COC(=O)c1cc2c(N)c(C(=O)c3ccc(Cl)cc3)sc2nc1C(OC)OC,Potency,[1],inactive
same,Potency,[2],inactive
same,activation,[3],"5.58% [at 17.1 µM, percent relative to cAMP agonist control]"
same,Potency,[4],inactive
same,"activity change, negative = inhibition",[5],-4.3% [at 30.8 µM]
same,activation,[6],42.3% [at 30.8 µM]
CCCCN1CC(c2nc3ccccc3n2CCCCOc2cc(C)cc(C)c2)CC1=O (stereo not given),Potency,[2],inactive
same,Potency,[3],inactive
same,Potency,[4],inactive
same,Potency,[5],inactive
same,Potency,[6],inactive
O=C(Nc1ccccc1Cl)/C(Cl)=C(\Cl)S(=O)c1ccccc1 (stereo not given),Potency,[12],3.36 µM (active)
same,Potency,[13],3.16 µM (active)
same,Potency,[14],3.66 µM (active)
same,Potency,[15],20.6 µM (active)
same,Potency,[2],inactive
same,Potency,[3],inactive
same,Potency,[4],inactive
same,Potency,[5],inactive
same,Potency,[6],inactive
O=C1C=C(NCCc2cc(Br)c(O)c(Br)c2)C(=O)c2ncccc21,Potency,[16],> 11.4 µM
same,Potency,[17],3.16 µM (active)
same,Potency,[11],> 46 µM
same,Potency,[18],> 9.22 µM
same,"activity change, negative = inhibition",[19],0.257% [at 11.4 µM]
same,Potency,[20],inactive
same,Potency,[21],1.58 µM (active)
same,Potency,[22],3.16 µM (active)
same,"activity change, positive = activation",[23],-62.8% [at 11.4 µM]
same,Potency,[24],1.58 µM (active)
same,Potency,[25],0.501 µM (active)
same,Potency,[2],inactive
same,activation,[3],"5.19% [at 17.1 µM, percent relative to cAMP agonist control]"
same,Potency,[4],inactive
same,"activity change, negative = inhibition",[5],-20.2% [at 30.8 µM]
same,activation,[6],14.9% [at 30.8 µM]
CCc1cccc(C)c1Nc1c(-c2ccsc2)nc2ncccn12,Potency,[2],inactive
same,Potency,[3],inactive
same,outcome,[4],inactive [at 12.7 µM]
same,Potency,[5],inactive
same,Potency,[6],inactive
